40 compounds from PubChem BioAssay can be followed below.

Usually remaining activity stands for the signal under treatment as a percentage of the control signal.

A number with no mark means an inactive call. No rule for the calls is given here.

This assay relates to Aerobactin synthetase IucA (Klebsiella pneumoniae, hypervirulent). As to the kind of experiment: biochemical IucA inhibition screen of LOPAC library by absorbance (AID 1346212).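 Also: 100% = no compound wells and 0% = no enzyme wells.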 Conditions: IucA enzyme assay, absorbance (OD) readout; hits give low values;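 tested at 8 µM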.
For `O=C1Nc2ccc(I)cc2/C1=C/c1cc(Br)c(O)c(Br)c1`, the remaining activity is 113%.
For the compound `O=c1cc(O)cc(/C=C/c2ccc(O)c(O)c2)o1`, the remaining activity is 93.8%.
The figure for `O=C(O)Cc1ccc(O)c(O)c1` is 107%; for `FC(F)(F)c1cc(CO[C@H]2CCCN[C@H]2c2ccccc2)cc(C(F)(F)F)c1` it is 107%; for `C=C/C(C)=C/[C@@]1(C)SC(=O)C(C)=C1O` it is 123%.
With `Cc1cnc(C(=O)NCCc2ccc(S(=O)(=O)NC(=O)NC3CCCCC3)cc2)cn1`, the remaining activity is 81%.
The figure for `C[C@]12C=CC(=O)C=C1CC[C@@H]1C2=CC[C@]2(C)[C@@H](C(=O)CN3CCN(c4cc(N5CCCC5)nc(N5CCCC5)n4)CC3)CC[C@@H]12` is 102%.
With `COc1cccc(OC)c1OCCNCC1CSc2ccccc2O1` (stereo not given), the remaining activity is 114%.
With `CC1CCN(CC[C@H]2CCCN2S(=O)(=O)c2cccc(O)c2)CC1`, the remaining activity is 125%.
On to `CN1[C@@H]2CC(OC(=O)[C@H](CO)c3ccccc3)C[C@H]1[C@@H]1O[C@@H]12` (stereo not given in full), for which the remaining activity is 105%.
On to `CC#C[C@]1(O)CC[C@H]2[C@@H]3CCC4=CC(=O)CCC4=C3[C@@H](c3ccc(N(C)C)cc3)C[C@@]21C`, for which the remaining activity is 111%.
For the compound `C[N+](C)(C)CCOP(=O)(O)OP(=O)([O-])OC[C@H]1O[C@@H](n2ccc(N)nc2=O)[C@H](O)[C@@H]1O`, the remaining activity was 115%.
The figure for `O=C1NCN(c2ccccc2)C12CCN(CCCC(c1ccc(F)cc1)c1ccc(F)cc1)CC2` is 104%; for `CC(=O)/C(C)=N/O` it is 106%.
The figure for `O=C1NC(=S)S/C1=C/c1cc(Br)ccc1OCc1ccccc1Br` is 116%; for `Nc1nc(SCc2ccc([N+](=O)[O-])cc2)c2ncn([C@@H]3O[C@H](CO)[C@H](O)C3O)c2n1` (stereo not given in full) it is 107%; for `CCCC(=O)NCCc1c2n(c3ccc(OC)cc13)Cc1ccccc1-2` it is 89.8%.
The figure for `c1ccc2c(c1)CC(N1CCN(c3cccc4c3OCCO4)CC1)C2` is 108%.
For the compound `CCN1CCc2nc(N)oc2CC1`, the remaining activity was 119%.
For `Nc1nc2ccc(Cl)cc2c2nc(-c3ccco3)nn12`, the remaining activity was 104%.
Consider `CN(C)C(N)=NCCC[C@H](N)C(=O)O`, for which the remaining activity is 97.3%.
The same measure for `CCCCN1CCC(COC(=O)c2cc(Cl)c(N)c3c2OCCO3)CC1`: 109%; for `Cn1cc(C2=C(c3ccc(Cl)cc3Cl)C(=O)NC2=O)c2ccccc21`: 116%; for `CC(=O)[C@H]1CC[C@H]2[C@@H]3CCC4=CC(=O)CC[C@]4(C)[C@H]3CC[C@]12C`: 123%.
On to `Clc1nccc2c1ccc1ccccc12`, for which the remaining activity is 109%.
Regarding `NC(=O)c1ccc2[nH]ccc2c1`, the remaining activity is 89.8%.
`Fc1ccc(CN(C2=NCCN2)c2c(Cl)cccc2Cl)cc1`: the remaining activity was 113%.
As to `CC(C)Oc1cccnc1N(C)C1CCN(Cc2ccc(I)cc2)CC1`, the remaining activity was 97.8%.
On to `O=C(O)/C=C/C(O)c1ccc(Cl)cc1` (stereo not given), for which the remaining activity was 120%.
The figure for `C[C@H](NC(=O)/C(C#N)=C/c1ccc(O)c(O)c1)c1ccccc1` is 95.7%.
For the compound `CC1(C)C(=O)N(CCN2CCC(C(=O)c3ccc(F)cc3)CC2)c2ccccc21`, the remaining activity was 118%.
In the case of `NC(N)=N[C@@H](CCC(=O)O)C(=O)O`, the remaining activity was 115%.
The same measure for `C#CC(N)CCC(=O)O` (stereo not given): 122%; for `CC(C)NCC(O)COc1ccc(COCCOC(C)C)cc1` (stereo not given): 91.4%; for `COc1ccccc1N1CCN(CCCCNC(=O)c2ccc3ccccc3c2)CC1`: 118%.
The same measure for `Cc1cccc(C(=O)NCN2CCN(c3ccccc3C#N)CC2)c1`: 123%; for `Cc1ccc([N+](=O)[O-])cc1S(=O)(=O)N(C)C`: 108%.
Turning to `CCCCCCCC/C=C\CCCCCCCC(=O)O`, the remaining activity was 119%.
The same measure for `CCCn1c(=O)c2c(ncn2C)n(CCC)c1=O`: 110%.
In the case of `O=C(OCCN1CCOCC1)C1(c2ccccc2)CCCCC1`, the remaining activity was 123%.
